Test results reported in the supplement of paper PMC9694430.

Legend:
Assay in all cases: thermal shift delta Tm vs DMSO control; higher = stronger stabilization (binding)
Details in all cases: 12.5 µM; protein concentration 2 µM
LOC_OS01G01410-cb001 = system: LOC_OS01G01410-cb001
Summary of the method: (§1)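 Thermal shift values come from differential scanning fluorimetry on purified rice kinase domains made in E. coli, with melting temperatures obtained from Boltzmann fits. Samples of 19.5 μl held 2 μM kinase, 100 mM potassium phosphate pH 7.5, 150 mM NaCl, 10% glycerol, 5 × SYPRO Orange and compound in DMSO, and were heated from 25°C to 95°C at 0.05°C/s. Each shift is a triplicate mean relative to the DMSO-only protein sample.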

LOC_OS01G02750-cb003 = system: LOC_OS01G02750-cb003
Summary of the method: as §1

LOC_OS01G10900-cb004 = system: LOC_OS01G10900-cb004
Summary of the method: as §1

LOC_OS01G13800-cb001 = system: LOC_OS01G13800-cb001
Summary of the method: as §1

LOC_OS01G14860-cb001 = system: LOC_OS01G14860-cb001
Summary of the method: as §1

LOC_OS01G21960-cb002 = system: LOC_OS01G21960-cb002
Summary of the method: as §1

LOC_OS01G39600-cb002 = system: LOC_OS01G39600-cb002
Summary of the method: as §1

LOC_OS01G48390-cb002 = system: LOC_OS01G48390-cb002
Summary of the method: as §1

LOC_OS01G51400-cb002 = system: LOC_OS01G51400-cb002
Summary of the method: as §1

LOC_OS01G52050-cb004 = system: T1, LOC_OS01G52050-cb004
T1 sequence (whole entry): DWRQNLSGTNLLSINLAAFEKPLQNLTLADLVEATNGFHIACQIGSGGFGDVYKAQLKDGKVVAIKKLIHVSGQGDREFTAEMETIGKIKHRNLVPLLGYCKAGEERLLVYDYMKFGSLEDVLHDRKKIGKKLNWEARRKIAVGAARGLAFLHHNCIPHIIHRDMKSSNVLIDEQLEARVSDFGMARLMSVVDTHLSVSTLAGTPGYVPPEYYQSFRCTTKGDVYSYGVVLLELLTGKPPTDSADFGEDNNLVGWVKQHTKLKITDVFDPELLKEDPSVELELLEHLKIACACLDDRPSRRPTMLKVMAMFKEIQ
Summary of the method: as §1

LOC_OS01G57100-cb003 = system: LOC_OS01G57100-cb003
Summary of the method: as §1

LOC_OS01G60330-cb001 = system: LOC_OS01G60330-cb001
Summary of the method: as §1

LOC_OS01G60700-cb002 = system: LOC_OS01G60700-cb002
Summary of the method: as §1

LOC_OS01G63280-cb003 = system: LOC_OS01G63280-cb003
Summary of the method: as §1

LOC_OS01G67340-cb003 = system: LOC_OS01G67340-cb003
Summary of the method: as §1

LOC_OS01G70970-cb002 = system: LOC_OS01G70970-cb002
Summary of the method: as §1

LOC_OS02G07810-cb001 = system: LOC_OS02G07810-cb001
Summary of the method: as §1

LOC_OS02G08530-cb003 = system: LOC_OS02G08530-cb003
Summary of the method: as §1

LOC_OS02G14120-cb001 = system: LOC_OS02G14120-cb001
Summary of the method: as §1

LOC_OS02G17970-cb001 = system: LOC_OS02G17970-cb001
Summary of the method: as §1
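Further: purified Escherichia coli-expressed rice kinase domain construct.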

Row | Compound | thermal shift delta Tm (LOC_OS01G01410-cb001) [°C] | thermal shift delta Tm (LOC_OS01G02750-cb003) [°C] | thermal shift delta Tm (LOC_OS01G10900-cb004) [°C] | thermal shift delta Tm (LOC_OS01G13800-cb001) [°C] | thermal shift delta Tm (LOC_OS01G14860-cb001) [°C] | thermal shift delta Tm (LOC_OS01G21960-cb002) [°C] | thermal shift delta Tm (LOC_OS01G39600-cb002) [°C] | thermal shift delta Tm (LOC_OS01G48390-cb002) [°C] | thermal shift delta Tm (LOC_OS01G51400-cb002) [°C] | thermal shift delta Tm (LOC_OS01G52050-cb004) [°C] | thermal shift delta Tm (LOC_OS01G57100-cb003) [°C] | thermal shift delta Tm (LOC_OS01G60330-cb001) [°C] | thermal shift delta Tm (LOC_OS01G60700-cb002) [°C] | thermal shift delta Tm (LOC_OS01G63280-cb003) [°C] | thermal shift delta Tm (LOC_OS01G67340-cb003) [°C] | thermal shift delta Tm (LOC_OS01G70970-cb002) [°C] | thermal shift delta Tm (LOC_OS02G07810-cb001) [°C] | thermal shift delta Tm (LOC_OS02G08530-cb003) [°C] | thermal shift delta Tm (LOC_OS02G14120-cb001) [°C] | thermal shift delta Tm (LOC_OS02G17970-cb001) [°C]
1 | COc1cc2nccc(Oc3ccc(NC(=O)C4(C(=O)Nc5ccc(F)cc5)CC4)cc3)c2cc1OC | 1.63 | 0.81 | 0.73 | 0.78 | 1.07 | 0.93 | 1.5 | 6.38 | 0.3 | 2.44 | 1.05 | 2.17 | 1.12 | 1.29 | 0.96 | 1.37 | 1.4 | 1.21 | 5.23 | 0.76
2 | COc1cc(OC)cc(-c2cc3cnc(N)nc3nc2NC(=O)NC(C)(C)C)c1 | 0.51 | 1.48 | 0.1 | 0.07 | 0.48 | 0.33 | -0.76 | 0.85 | 0.05 | 1.75 | 1.18 | 0.3 | 0.16 | 0.24 | -0.11 | 0.35 | -0.88 | 0.52 | 0.72 | -0.49
3 | CN(C)C/C=C/C(=O)Nc1cc2c(Nc3ccc(F)c(Cl)c3)ncnc2cc1O[C@H]1CCOC1 [Afatinib (BIBW2992) Dimaleate] | 0.1 | 2.11 | 5.05 | 0.72 | 3.86 | 1.14 | 1.17 | 2.48 | 0.14 | 1.67 | 0.18 | 1.16 | 1.57 | 1 | 0.71 | -0.12 | 0.8 | 1.12 | 2.75 | 1.68
4 | C=CC(=O)Nc1cccc(Nc2nc(Nc3ccc(N4CCN(C(C)=O)CC4)cc3OC)ncc2C(F)(F)F)c1 [Rociletinib (CO-1686, AVL-301)] | 1.11 | -0.18 | -0.01 | -0.38 | 0.68 | 0.5 | -0.84 | 1.8 | 0.49 | 0.58 | 3.39 | 1.53 | 1.63 | -0.27 | 0.52 | 1.38 | 1 | 5.28 | 1.71 | 0.49
5 | COc1ccc(Cl)c(Nc2nc3ccccc3nc2NS(=O)(=O)c2cccc(NC(=O)C(C)(C)N)c2)c1 [Pilaralisib (XL147)] | 1.63 | 2.16 | 0.29 | 1.9 | 1.53 | 0.73 | 2.65 | 1.05 | 1.3 | 4.64 | 0.77 | 3.02 | 0.4 | 2.27 | 2 | 1.26 | 1.84 | 0.06 | -0.43 | 1.12
6 | Oc1cc(CNC(=S)/C=C/c2cc(O)c(O)c(Br)c2)cc(O)c1O | 4.72 | 1.04 | -0.23 | 4.09 | 2.93 | 5.85 | 0.87 | 0.74 | 1.58 | 1.78 | 7.83 | 17.7 | -0.76 | 20 | 0.53 | 0.97 | 4.09 | -1.06 | -0.83 | 7.15
7 | Cc1cc(Nc2ncnc3ccc(-c4ccc(CNCCS(C)(=O)=O)o4)cc23)ccc1Oc1ccn2ncnc2c1 [HER2-Inhibitor-1] | 1.34 | 2.06 | 3.1 | 0.55 | 2.31 | 1.18 | 3.89 | 0.83 | 0.03 | 1.36 | 2.52 | 0.97 | 1.31 | 1.08 | 0.71 | 0.3 | 0.98 | 2.32 | 2.21 | 1.79
